# Test results from the supplement of paper PMC12350171.
# Where a name gives a salt, the structure may show the parent alone. Values without a mark were called inactive.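 How the source made its calls: active = AUC significantly below DMSO controls by Student t-fit with adjusted P under 0.01; inactive = not significantly reduced.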
# System: Haemophilus parainfluenzae
# Test: growth AUC normalised to DMSO control (fraction of control); higher = less growth inhibition, active = hit call of the paper
# Conditions: 20 µM
# Summary of the method: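 Three biological replicates were carried out, with OD578 read hourly for 24 h. Before inoculation at a starting OD578 of 0.01, pathogens were passaged anaerobically twice; plates were pre-reduced mGAM containing 20 μM compound and 1% DMSO, sealed with breathable membranes, and the Haemophilus parainfluenzae medium carried added hemin and NAD. Area under each growth curve was calculated by the trapezoidal rule up to the exponential-to-stationary transition and normalised to DMSO controls on the same plate.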
row,Compound,growth AUC normalised to DMSO control
1,C=C1C[C@H]2[C@@H]3C=C(C)C4=CC(=O)CC[C@]4(C)[C@H]3CC[C@]2(C)[C@@]1(OC(C)=O)C(C)=O [Melengestrol acetate],1.06
2,O=C(O)CCC(=O)c1ccc(-c2ccccc2)cc1 [Fenbufen],0.905
3,CN1CCN2c3ccccc3Cc3ccccc3C2C1 (stereo not given) [Mianserine hydrochloride],0.903
4,O=C(O)c1cc(=O)c2c(OCC(O)COc3cccc4oc(C(=O)O)cc(=O)c34)cccc2o1 [Cromolyn disodium salt],1.01
5,c1ccc2c(c1)CCCC2C1=NCCN1 (stereo not given) [Tetrahydrozoline hydrochloride],0.986
6,Cc1cc(C2CCCCC2)n(O)c(=O)c1 [Ciclopirox ethanolamine],0.905
7,O=C(C1CCCCC1)N1CC(=O)N2CCc3ccccc3C2C1 (stereo not given) [Praziquantel],1.04
8,O=C(Nc1ccc([N+](=O)[O-])cc1Cl)c1cc(Cl)ccc1O [Niclosamide],0.046 (active)
9,CN1CCC(=C2c3ccccc3CC(=O)c3sccc32)CC1 [Ketotifen fumarate],0.997
10,CN(C)CCOC1=Cc2ccccc2Sc2ccc(Cl)cc21 [Zotepine],0.891
11,CC(c1cc2ccccc2s1)N(O)C(N)=O (stereo not given) [Zileuton],0.909
12,CO[C@@H]1[C@@H](O[C@@H]2O[C@H](C)[C@@H](O[C@H]3C[C@@](C)(O)[C@@H](OC(=O)CC(C)C)[C@H](C)O3)[C@H](N(C)C)[C@H]2O)[C@@H](CC=O)C[C@@H](C)[C@@H](O)/C=C/C=C/C[C@@H](C)OC(=O)C[C@H]1OC(C)=O [Josamycin],0.0327 (active)
13,CC(=O)O[C@H]1C[C@@]2(C)[C@@H](C[C@@H](O)[C@H]3[C@@]4(C)CC[C@@H](O)[C@@H](C)[C@@H]4CC[C@@]32C)/C1=C(\CCC=C(C)C)C(=O)O [Fusidic acid sodium salt],0.345 (active)
14,COc1ccc2[nH]c([S+]([O-])Cc3ncc(C)c(OC)c3C)nc2n1 (stereo not given) [Tenatoprazole],0.978
15,Fc1ccc([C@@H]2CCNC[C@H]2COc2ccc3c(c2)OCO3)cc1 [Paroxetine hydrochloride],0.998
